From PubChem
Only some compounds are listed: those with a hit (about 3.5% of all), similar ones and a draw of the others.
mHTT CaM bind: disrupts binding of mutant huntingtin to calmodulin; P42858; AlphaScreen His-mHTT/GST-CaM binding, luminescence; inhibition, % at 15 µM; 190,000 compounds, 3.6% hits; AID 1671202;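 note: 0% = both proteins with DMSO and 100% = one protein alone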
Pf apPOL inh: Pf-apPOL DNA polymerase inhibition. Recombinant Pf-apPOL, molecular beacon fluorescence, 1.5 h. 210,000 compounds, 0.25% hits. inhibition, % at 10 µM. AID 1794808
Starred values were filed as active, the others as inactive; i = inactive; · = no result given; ! = a repeat was not active. Cut-off read from the data, not from the text of the source: active = inhibition above about 50%; inactive = the rest.

SMILES	mHTT CaM bind	Pf apPOL inh
COc1ccc(C(NC(=O)C(C)C)c2ccc3cccnc3c2O)cc1 (stereo unspecified)	100*	10
CNC(=O)c1cc(C)nc2ccc(C)cc12	-1	84*
COc1ccc(C=C2Oc3c(ccc(O)c3C)C2=O)c(OC)c1	-8	-4
Cn1nc(C(=O)NCc2ccccc2)c2c1CCN(C(=O)C1CCC1)C2	36	-9
CCn1c(N2CCC(C(=O)NCc3ccc(F)cc3)CC2)cc(=O)n(C)c1=O	42	-5
Cc1cccc(N2C(N)=C(C#N)C(c3cccs3)C3=C2CC(C)(C)CC3=O)c1 (stereo unspecified)	33	-4
O=C(Nc1ccc(F)cc1F)N1CCC(N2CCN(Cc3ccccc3)C2=O)CC1	7	-8
Cc1nc2c(C(=O)NCc3ccccc3)cnn2c(C)c1Cc1ccccc1F	21	-10
NC(=O)c1cc(Br)cc2c3c([nH]c12)CCCC3	62*	4
O=S(=O)(N=C(NS(=O)(=O)c1ccc(Cl)cc1)c1ccccc1)c1ccccc1	-1	2
Fc1cccc(CN2CCc3nc(Nc4ccc5c(c4)OCCO5)ncc3C2)c1	45	-2
CCOc1ccc(C(Nc2ccccn2)c2ccc3ccc(C)nc3c2O)cc1OC (stereo unspecified)	49	1
CC(=O)c1cccc(N2C(=O)c3ccncc3C2=O)c1	-2	-2
Cc1cc2c(cc1C)N[C@]1(C[C@H]3CCCC(=O)N4CC[C@@H](C1)[C@@H]34)C(=NC(C)(C)CC(C)(C)C)N2	100*	-4
Cc1cccc(-n2cnc3cc(C(=O)N4CCc5ccccc54)ccc32)c1	67*	28
CCCNC(=O)N1CCC2(CC1)Nc1cc(F)ccc1-n1cccc12	31	3
CC(=O)N1CCCC1c1nc2cc(-c3ccc(F)c(C)c3)ccc2o1 (stereo unspecified)	37	-4
COc1cc(NC(=O)c2nc(-c3cccc(F)c3)n3c2CCCCC3)cc(OC)c1OC	65*	6
N=C(N)SCc1ccc(Cl)cc1	-9	·
CN(CCCNC(=O)CC1CCN(S(=O)(=O)c2cccs2)CC1)Cc1ccccc1	8	-1
CC(C)c1noc(-c2cccnc2N2CCCN(Cc3ccccc3Cl)CC2)n1	61*	2
O=C1OC(c2ccccc2)(c2ccccc2)c2ccccc21	·	1
O=C(CN1C(=O)S/C(=C\c2c(Cl)cccc2Cl)C1=O)Nc1cc([N+](=O)[O-])ccc1O	61*	-19
CC=C(C)C(=O)OC1CC2(C)CCC(C(C)C)C2(O)CCC1(C)O (stereo unspecified)	·	14
COc1ccc(C2CC(=O)C3=C(C2)Nc2ccccc2NC3c2cccc(C(F)(F)F)c2)cc1 (stereo unspecified)	17	8
SMILES	mHTT CaM bind	Pf apPOL inh
O=C(NCC1CCCN1S(=O)(=O)c1ccccc1)C(=O)Nc1ccc(F)cc1F (stereo unspecified)	-17	-1
Cc1ccnc(SCC(=O)N2CCc3ccccc3C2)n1	-5	-43
Cc1ccc(-n2nc(C)c3sc(N4CCCN(C(=O)CCC(C)C)CC4)nc32)cc1	26	4
Cc1cc([N+](=O)[O-])ccc1-c1ccc(/C=C2/NC(=O)NC2=O)o1	54*	-4
CCOc1ccccc1C(=O)O/N=C(\N)c1ccncc1	i	-3
Cc1ccc(NS(=O)(=O)c2ccc3[nH]c4c(c3c2)CCCCC4)nc1	60*	-4
Oc1cccc2ccc(Oc3cccc4cccnc34)nc12	2	-3
CC1(C)CC(=O)C2=C(C1)N(c1ccc(Br)cc1F)C(N)=C(C#N)C2c1cccs1 (stereo unspecified)	52*	6
O=C(NCc1ccc(N2CCCC2)nc1)c1ccc(F)c(F)c1	23	5
COc1ccccc1/C=C/C=C1\N=C(c2cccc(Br)c2)OC1=O	5	1
Cc1ccccc1S(=O)(=O)N1CCC(c2nc(C(=O)N3CCCC3)c(C)o2)CC1	2	-6
COc1ccc(/C=C2\Sc3ccccc3C2=O)cc1Br	13	-7
Cc1nc(C2CCN(Cc3ccccn3)CC2)n[nH]1	99*	-9
CC(=O)N1CCc2[nH]c3ccc(C(=O)NCc4ccc(N5CCOCC5)cc4)cc3c2C1	56*	-3
O=C(Nc1nnc2ccccn12)c1ccc(C(F)(F)F)cc1	38	-23
CCC(=O)Oc1ccc2c(c1)OC(=Cc1cccc(OC)c1)C2=O	1	1
COc1ccc(N2C(=O)C3CCCN3C2c2ccc(Cl)cc2)cc1Cl (stereo unspecified)	2	-3
Cc1ncc(CO)c2cc(C(N)=O)c(=Nc3ccc(-c4ccccc4)cc3)oc12	9	-2
COc1nn(C)cc1C(=O)Nc1nc(-c2ccc3c(c2)CCCC3)cs1	-16	-7
O=[N+]([O-])c1cc(Br)c2nsnc2c1N1CCCCC1	77*!	-8
Cc1ccc(CN2C(=O)/C(=C/C(=O)O)Sc3ccccc32)cc1	60*	28
COc1ccccc1N1C(=O)C=C(c2ccc(Cl)cc2)C1=O	20	0
COc1ccc(C=O)cc1OCc1ccccc1[N+](=O)[O-]	1	94*
COC(=O)[C@H](C(C)C)N(CCc1cn(Cc2ccc(C)cc2)nn1)S(=O)(=O)c1ccccc1Br	-1	-7
CCOc1nccnc1N1CCC(N(C)C(=O)c2cccs2)C1 (stereo unspecified)	16	5
SMILES	mHTT CaM bind	Pf apPOL inh
CCOc1ccc(NC(NC(=O)/C=C/c2ccccc2)C(Cl)(Cl)Cl)cc1 (stereo unspecified)	36	1
O=C(COc1ccc2c(c1)OCO2)NCCOc1ccc(-c2ccccn2)nn1	100*	-8
CC(C)C(C(=O)O)N1C(=O)C(=Cc2ccco2)SC1=S (stereo unspecified)	11	36
NC(=O)c1c(N)sc2c1CCC2	·	-9
COc1ccc(C2C(C(=O)Nc3ccc(Cl)cc3)=C(C)Nc3ncnn32)cc1Br (stereo unspecified)	40	2
CSCCC(C(=O)N1CCOCC1)N1C(=O)C2C3c4ccccc4C(c4ccccc43)C2C1=O (stereo unspecified)	17	0
COc1ccc(C2CC(c3cccc(F)c3)=NN2C(=O)CN2CCC(C)CC2)cc1 (stereo unspecified)	23	-6
CCN1c2cc(C)ccc2-n2cccc2C12CCN(C(=O)Nc1ccc(F)cc1F)CC2	52*	-6
CNc1nccc(N2CCC(CC(=O)NCc3ccc(OC)c(OC)c3)CC2)n1	17	-2
O=C(CSc1nnc(-c2cccnc2)n1-c1ccccc1)NCc1cccnc1	-4	-9
CC(=O)N1CCc2cc(Br)cc(S(=O)(=O)CCC(=O)Nc3cccc(C)c3)c21	6	0
O=C(c1cccc(Oc2cc(-c3ccccc3)ncn2)c1)N1CCCC1	70*	60*
CC(=O)Nc1ccc(-c2noc(C3CCN(C(=O)c4cc5ccccc5[nH]4)CC3)n2)cc1	98*	3
CCc1ccc(S(=O)(=O)N2CC=C(c3cn(C)c4ncccc34)CC2)cc1	6	-3
COc1ccc(NC(=O)c2ncn[nH]2)c([N+](=O)[O-])c1	100*	-3
O=S(=O)(c1ccccc1)N1CCN(S(=O)(=O)c2ccccc2)C1	-7	8
